The structures appear in SMILES notation. The whole screen tested about 6,200 compounds, of which about 2,900 (47%) were called active. Rule as the data show it: active = inhibition above about 50%; inactive = the rest. The set was probably picked from earlier hits. The list shows a part of the results.

Inhibition data for 64 compounds are collected here from PubChem BioAssay AID1259343 (VanderVen Lab, College of Veterinary Medicine, Cornell …, 2017).

The experiment in a line: Mycobacterium tuberculosis growth inhibition, primary screen (AID 1259343). The following applies: inhibition: at 10 µM, active compounds read high; outcome: 10 uM.
In the case of `CCOC(=O)NCC(=O)N(Cc1ccc(C(F)(F)F)cc1)C1CC1`, the inhibition (in general, the drop in the measured response relative to a control, in per cent) was -10.5% (inactive).

Regarding `Cc1ccc(-n2c(-c3ccc(Cl)cc3)cc(C(=O)N3CCN(c4cccc(Cl)c4)CC3)c2C)cc1`, the inhibition is 33.6% (inactive). Regarding `Clc1ccc(N=C2SCC3CCCCN23)cc1` (centres undefined), the inhibition is -1.03% (inactive). As for `CC1SC(=S)NN1c1ccccc1` (centres undefined), the figure is 92.6% (active). As for `CC(C)Cc1cc(C(=O)N2CCOC(CCCc3ccccc3)C2)n[nH]1` (centres undefined), the inhibition is 54.1% (active). In the case of `Cc1ccc(CNC(=O)c2ccc(Br)o2)cc1F`, the inhibition was 16.3% (inactive). Take `Cc1cc(N)c2ccccc2[n+]1CCCCCCCCCC[n+]1c(C)cc(N)c2ccccc21`: the inhibition was 72.6% (active). For `O=C(NS(=O)(=O)CCc1ccccc1)c1cccs1`, the inhibition was 57% (active). Turning to `COC(=O)c1cc(-c2ccc3c(c2)CC(C)O3)on1` (centres undefined), the inhibition was 45.8% (inactive). As for `O=C(Cc1cccc(Cl)c1)N1CCOC(COCc2ccccc2F)C1` (centres undefined), the figure is 30.4% (inactive).

Regarding `O=C(Nc1cccc(OCc2ccccn2)c1)C1CC1`, the inhibition was 18.7% (inactive). As to `COc1cc(C=C2SC(=S)NC2=O)cc(Br)c1O`, the inhibition was 90% (active). With `O=C(NCCO)c1ccc(OCc2ccc(Cl)s2)cc1`, the inhibition is -5.18% (inactive). As for `Cn1nnc2c(Nc3ccc(Oc4ccccc4)cc3)ncnc21`, the figure is 53.9% (active); as for `CCC1=NOC(c2nc3sc(C(C)(C)C)cc3c(=O)[nH]2)C1` (centres undefined), 25.8% (inactive). `NCCOCc1ccc(-c2cc3ccccc3o2)cc1`: the inhibition is 15.6% (inactive).

As for `CSc1ncc(CN2CCCC(C(=O)c3ccc(Oc4ccccc4)cc3)C2)cn1` (centres undefined), the inhibition was 92.1% (active).

In the case of `CCCc1cc(=O)[nH]c(-n2nc(C)cc2NC(=O)c2ccc(OC)c(OC)c2)n1`, the inhibition was 102% (active).

Turning to `CC(C)c1cc(=O)[nH]c(-n2nc(-c3cccs3)cc2NC(=O)c2cccc(F)c2)n1`, the inhibition is 99.2% (active). As for `C(=NC1=NN(c2ccccc2)CC1)N1CCCCCC1`, the figure is -7.42% (inactive); as for `Cc1nnsc1C(=O)Nc1ccc(C(=O)OC2CCCC2)cc1`, -6.8% (inactive); as for `O=C(O)c1c(NC(=O)C2CCCCC2)sc2c1CCC2`, 79.8% (active). As for `CN(C(=O)c1ccccc1)c1nnc(C23CC4CC(CC(C4)C2)C3)s1`, the figure is 70% (active); as for `CCc1cc(C=NC2CCCCC2)c(O)s1`, 54.5% (active); as for `O=c1c2ccccc2[nH]c(=S)n1C1CCCC1`, 90.2% (active). For the compound `COc1ccc2c(c1)c(CC(=O)O)c(C)n2C(=O)c1ccc(Cl)cc1`, the inhibition is 43.2% (inactive).

For `COC(=O)CSc1nnc(N2CCN(c3ccccc3)CC2)s1`, the inhibition was 75.5% (active). As for `Cc1ccc(NC(=O)Cc2ccc(OC(F)F)cc2)cc1F`, the figure is 48.2% (inactive). As for `CC(C)CCCC(C)Nc1ncnc2sccc12` (centres undefined), the figure is 60.5% (active). `O=C(CCl)Nc1ccc(N2CCCCCC2)cc1`: the inhibition was 21.1% (inactive). As for `CN(Cc1nc(COc2ccccc2)no1)CC1Cc2ccccc2O1` (centres undefined), the figure is 53.6% (active); as for `Cc1nn2c(NCCOCCO)cc(C(C)(C)C)nc2c1-c1ccccc1Cl`, 19.6% (inactive). As for `CS(=O)(=O)N(c1ccccc1Cl)S(=O)(=O)c1ccc(Cl)c([N+](=O)[O-])c1`, the figure is 70.4% (active); as for `CC(NC(=O)C1=NNC(=O)CC1)C1CC2CCC1C2` (centres undefined), 27.1% (inactive); as for `O=S(=O)(Nc1nc2c(ccc3ccccc32)s1)c1ccc(Cl)s1`, 22.8% (inactive).

For the compound `c1cc(NC2CCCCCCC2)cc(-n2ccnc2)c1`, the inhibition is 56% (active). As for `Cc1ccc(Nc2nc(N3CCN(Cc4ccccc4)CC3)nc3nccnc23)cc1Cl`, the figure is 19.4% (inactive); as for `Cc1noc(-c2cc(Br)cc(Br)c2O)n1`, 101% (active).

`O=[N+]([O-])c1ccc(-c2nc(N=Nc3ccc(O)cc3)n[nH]2)cc1`: the inhibition is 84.3% (active). As for `COC(=O)C[C@H]1C2(C)CC34OC5(C)O[C@@]6([C@H](OC)C(OC(=O)C(C)C)[C@]7(C)C(/C(=C(/OC)C(C)C)C(=O)O[C@H]7c7ccoc7)[C@@]6(O5)[C@H](OC)[C@@]3(OC)C2OC(C)=O)[C@]14C` (some centres undefined), the figure is 37.5% (inactive). `CN(Cc1cnn(-c2ccc(F)cc2)c1)Cc1nc(CC2CC2)no1`: the inhibition was 23% (inactive). As for `COC(=O)C(C)Sc1ncnc2c1nnn2-c1ccc(OC)cc1` (centres undefined), the figure is 72.2% (active); as for `Clc1ccc2c(c1)C(N1CCNCC1)=Nc1ccccc1O2`, 81.5% (active); as for `CC1CCc2onc(C(=O)Nc3nc4ccccc4n3C)c2C1` (centres undefined), 7% (inactive). As for `Cc1ccc(-c2nnc(-c3ccccc3N)[nH]c2=O)cc1C`, the figure is 49.2% (inactive); as for `O=C(CSC1=NS(=O)(=O)c2ccccc2N1)Nc1ccccc1`, 31.9% (inactive). As for `CCOC(=O)C(CC)Sc1ncnc2c1nnn2-c1ccc(F)cc1` (centres undefined), the inhibition was 36.5% (inactive).

As to `O=C(c1cc(COc2ccc3c(c2)CCCC3)on1)N1CCCCO1`, the inhibition is 92.2% (active). As for `COc1cccc(Nc2nc(C(N)C3CCCCC3)cs2)n1` (centres undefined), the figure is 86.2% (active); as for `CCn1c(C)c(C(=O)CN(C(=O)c2ccc(Br)cc2)C2CCCCC2)c(C)c1C(=O)OC`, 22.6% (inactive). As for `c1ccc(-c2nc3c(NC4CCCCC4)nccc3[nH]2)cc1`, the figure is 76.1% (active); as for `CCOC(=O)CNc1c(-c2ccc(C(F)(F)F)cc2)nc2ccc(Br)cn12`, 24.2% (inactive); as for `Cc1c(-c2ccccc2)[nH]c2c(CNc3nccc(N)n3)cc(Cl)cc12`, 25.5% (inactive).

For `Oc1ccc(N=Nc2nn[nH]n2)c(O)c1`, the inhibition is 61.7% (active).

With `N#Cc1nc(C2CC2)oc1N1CCN(C(=O)Nc2ccccc2)CC1`, the inhibition is 21.4% (inactive). For `Cc1cc(NC(=O)c2ccc(-c3ccccc3)cc2)n(-c2nc(C)c(C)c(=O)[nH]2)n1`, the inhibition was 100% (active). As for `CCOc1ccc(Oc2ccccc2NC(C)=O)cc1`, the figure is 73.6% (active); as for `CC(=NNS(=O)(=O)c1cc(C)ccc1C)c1ccc2c(c1)Nc1ccccc1S2`, 57.9% (active). For the compound `N#Cc1c(NC(=O)c2ccco2)sc2c1CCCCC2`, the inhibition was -3.03% (inactive). With `CCN(C(=S)NC(=O)C1CC1)C1CCCCC1`, the inhibition was 20.5% (inactive). On to `CCN(c1ccc(C(=O)Nc2ccncc2)cc1)C(C)C`, for which the inhibition is 8.43% (inactive). Consider `CCOc1ccc(-c2ccc(=O)n(Cc3cc(C)ccc3C)n2)cc1`, for which the inhibition was -12.8% (inactive). Take `Cc1nc(-c2cccc(F)c2)nc(N2CCNCC2)c1Cc1ccccc1`: the inhibition is 66.1% (active). As for `CC(=NNc1ccc(C(F)(F)F)cn1)c1ccc2c(c1)Nc1ccccc1S2`, the figure is -55.5% (inactive).
